39 molecules from PubChem BioAssay (EPA / NIEHS) can be followed below.

More than one record can exist for a structure, and the calls need not agree. Activity calls are given as the source filed them. The calls were made as follows: active = hit-call score of the fitted dose curve at least 0.9, where 1 is the maximum; inactive = score below 0.9.

Read-out in this assay: Tumor necrosis factor receptor superfamily member 6 (Homo sapiens) (UniProt P25445)
Briefly: LTEA_HepaRG_FAS: Life Technologies and Expression Analysis (LTEA) Assay for Fas cell surface death receptor (FAS) using HepaRG (AID 2283447). The note with it: mRNA level, 48 h; actives raise or lower the signal. The procedure: LTEA_HepaRG is a cell based, multiplexed-readout assay that uses HepaRG, a human liver cell line, with measurements taken at 48 hours after chemical dosing on a 96-well plate.LTEA_HepaRG_FAS is one of 102 assay component(s) measured in the LTEA HepaRG cell culture assay. It is a marker of Cell proliferation, survival, death.Data from the assay component LTEA_HepaRG_FAS was analyzed into 1 endpoint. This assay endpoint, LTEA_HepaRG_FAS, was analyzed with bidirectional fitting relative to DMSO as the negative control and baseline of activity. Using a type of inducible reporter, measures of mRNA induction for gain or loss-of-signal activity can be used to understand regulation of transcription factor activity. To generalize the intended target to other relatable targets, this assay endpoint is annotated to the cytokine receptor intended target family, where the subfamily is TNF receptor.
A total of 1060 chemcials from the ToxCast library were tested in eight-point concentration-response experiments. Cell culture and cytotoxicity assays were conducted at Thermo Fisher Scientific's Custom Services facility (Madison, WI). A single lot of human HepaRG cells (Thermo Fisher Scientific, Frederick, MD) was used for the cell culture experiments. 96-well format collagen type I coated plates of human HepaRG cells were prepared using established methods. Briefly, cryopreserved HepaRG cells were thawed, plated at a density of approximately 100,000 cells/well in HepaRG Thaw, Plate, and General Purpose media (HPRG770, Thermo Fisher Scientific), and incubated for 48 hours. 0.5% DMSO was selected as vehicle control to balance the requisite need of DMSO in HepaRG cultures to maintain differentiation (for example, baseline metabolism, proportions of hepatocytes vs. cholangiocytes), while enabling further hepatic receptor pathway activation (for example, PXR and CAR) in response to chemical exposure. 48 hours after plating, the culture medium was replaced with HepaRG Serum-Free Incudtion Media. Cells were exposed to each test chemical in duplicate and maintained in CO2 incubators for another 48 hours. Chemical plates were thawed to room temperature and 200x concentrations of treatment groups were prepared. 8-point conentration-reponse curves were made with the highest exposure at 100 uM, followed by half-log dilutions, all in 0.5% DMSO. Each test plate contained variouse controls, induction positive controls (1mM phenobarbital), cytotoxicity positive controls ([…] aflatoxin B1), vehicle controls (0.5% DMSO), and total lysis controls (0.5% DMSO). Cell morphology images were taken using an Essen IncuCyte FLR automated microscope, with six 96-well plates imaged in about 24 minutes. Images were captured and exported and JPEG files. Spent culture media was transfered to black-well plates for the LDH assay, and remaining media was sorted at -80 C for later use. Cells were treated with RLT buffer and frozen until shipped for gene expression analysis. Total RNA was isolated from the cell suspension in 75 uL of Buffer RLT (Qiagen, Germantown, MD 20874) by Quintiles/Expression Analysis (Durham, NC) using a custom isolation procedure. Total RNA from each plate well was transferred to a preamplification plate. Fluidigm's 96.96 Dynamic ArrayTM (Fluidigm, Amsterdam, the Netherlands) technology was used for gene expression analyses by quantitative reverse transcription polymerase chain reaction (qRT-PCR, performed by Quintiles/Expression Analysis, Durham, NC)89. Standard TaqManTM Assays (Applied Biosystems/ThermoFisher Scientific, Foster City, CA) were used to assess the expression of 93 genes selected based on their selectivity and sensitivity to important hepatic receptors known to be modulated by environmental chemicals; importance in human hepatocyte functionality; and hepatotoxicity. […]
Turning to `CN(C)C(=O)Nc1ccc(Cl)c(Cl)c1`, the result was inactive.

In the case of `CCOC(=O)C(C)Oc1ccc(Oc2cnc3cc(Cl)ccc3n2)cc1` (stereo not given), the call was inactive.

In the case of `CCCCCOC(=O)COc1cc(N2C(=O)C3=C(CCCC3)C2=O)c(F)cc1Cl`, the result was inactive.

As for `COC(=O)c1ccccc1C(=O)O`, the result was inactive.

On to `C[C@]12C[C@H](O)[C@H]3[C@@H](CCC4=CC(=O)CC[C@@]43C)[C@@H]1CC[C@@H]2C(=O)CO`, for which the molecule was called inactive.

One may read the AC50 as the concentration giving half of the maximal activity seen. In the case of `S=C(S)NCCNC(=S)S.[Mn+2].[S-]C([S-])=NCCN=C([S-])[S-].[Zn+2]`, the result was inactive and the concentration at half-maximal activity (AC50) is 1.63 µM (active).

`CCCCOC(=O)C(C)Oc1ccc(Oc2ccc(C(F)(F)F)cn2)cc1` (stereo not given): the call was inactive.

Turning to `C=CCOC(Cn1ccnc1)c1ccc(Cl)cc1Cl` (stereo not given), the AC50 was 68.9 µM (active).

For the molecule `CCN(Cc1c(F)cccc1Cl)c1c([N+](=O)[O-])cc(C(F)(F)F)cc1[N+](=O)[O-]`, the molecule was classed as inactive.

For `CC(=O)S[C@@H]1CC2=CC(=O)CC[C@]2(C)[C@H]2CC[C@@]3(C)[C@@H](CC[C@@]34CCC(=O)O4)[C@H]12`, the molecule was called inactive.

As to `CCCOC(=O)c1ccc(C(=O)OCCC)nc1`, the call was inactive.

On to `CC(=O)[C@H]1CC[C@H]2[C@@H]3CCC4=CC(=O)CC[C@]4(C)[C@H]3CC[C@]12C`, for which the AC50 was 60.6 µM (active).

As for `CCN(CC)C(=O)c1cccc(C)c1`, the outcome was inactive.

Consider `CCOC(=O)NCCOc1ccc(Oc2ccccc2)cc1`, for which the AC50 was 85.4 µM (active).

For `N#CSCSc1nc2ccccc2s1`, the outcome was inactive.

Consider `S=C([S-])NCCNC(=S)[S-].[Mn+2]`, for which the AC50 was 5.41 µM (active).

Turning to `c1ccc(Nc2ccccc2)cc1`, the call was inactive.

For `O=C(c1ccc(O)cc1O)c1ccc(O)cc1O`, the result was inactive.

`CCOC(=O)C(C)Oc1ccc(Oc2nc3ccc(Cl)cc3o2)cc1` (stereo not given): the molecule was called inactive.

As for `CCCN(CCC)C(=O)SCC`, the molecule was classed as inactive.

For the molecule `C#C[C@]1(O)CC[C@H]2[C@@H]3CCC4=CC(=O)CC[C@@H]4[C@H]3CC[C@@]21CC`, the call was inactive.

Consider `O=C(O)C1(C(=O)Nc2ccc(Cl)cc2Cl)CC1`, for which the call was inactive.

For the molecule `Oc1ccc(C(c2ccc(O)cc2)C(Cl)(Cl)Cl)cc1`, the result was inactive.

Regarding `CCCCCCC(C)OC(=O)COc1nc(F)c(Cl)c(N)c1Cl` (stereo not given), the molecule was called inactive.

`C[C@]12CC[C@@H]3c4ccc(O)cc4C[C@@H](CCCCCCCCCS(=O)CCCC(F)(F)C(F)(F)F)[C@H]3[C@@H]1CC[C@@H]2O` (stereo not given in full): the AC50 is 0.0482 µM (active).

`CCOC(=O)COc1cc(-n2ncc(C(F)(F)F)c(C)c2=O)c(F)cc1Cl`: the molecule was called inactive.

As for `O=C(O)c1ccccc1`, the molecule was called inactive.

Take `CC(C)(c1ccc(O)cc1)c1ccc(O)cc1`: the result was inactive.

As for `C#CCOC(=O)[C@@H](C)Oc1ccc(Oc2ncc(Cl)cc2F)cc1`, the call was inactive.

For `CC1(C)C(C=C(Cl)Cl)C1C(=O)OCc1cccc(Oc2ccccc2)c1` (stereo not given), the outcome was inactive.

On to `COC(=O)c1ccc(I)cc1S(=O)(=O)NC(=O)Nc1nc(C)nc(OC)n1`, for which the molecule was classed as inactive.

In the case of `Cc1nn(C)c(Oc2ccccc2)c1C=NOCc1ccc(C(=O)OC(C)(C)C)cc1`, the half-maximal activity concentration (AC50) is 8.31 µM (active).

`c1ccc2[nH]c(-c3cscn3)nc2c1`: the result was inactive.

Regarding `CC(C)(C)[C@@H](O)[C@@H](Cc1ccc(Cl)cc1)n1cncn1`, the call was inactive.

As to `O=C(c1ccccc1)C1CCCCC1`, the call was inactive.

`CCOC(=O)c1ccc(O)cc1`: the call was inactive.

Take `N[C@@H](Cc1cc(I)c(Oc2ccc(O)c(I)c2)c(I)c1)C(=O)O`: the molecule was called inactive.

On to `CCCOC(=O)NCCCN(C)C`, for which the call was inactive.

On to `CCCCC(CC)CN1C(=O)C2C3C=CC(C3)C2C1=O` (stereo not given), for which the call was inactive.
